From PubChem BioAssay (NCATS)
Inconclusive results are not listed. A call without a number means that no potency is given here. Unmarked numbers belong to inactive results. Calls of active or inactive are those of the source. Calls follow the shape of the dose curve; as a rule, active = well fitted inhibition curve with a large enough effect; inconclusive = small, poorly fitted or top-dose-only effect; inactive = flat fitted curve, though single readings scatter.

Biological target: Glutathione peroxidase 1 (Homo sapiens) (UniProt P07203)
Experiment: Primary qHTS Assay for Inhibitors of Recombinant Selenoprotein Glutathione Peroxidase 1 (GPX1) (AID 1845191)
Conditions: recombinant GPX1, GR-coupled NADPH fluorescence, 15 min; series mostly up to 48.8 µM; activity, negative = inhibition: at the top concentration
Summary of the method: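 NADPH consumption tracked by fluorescence at 340/450 nm between t=0 and t=15 min, room temperature. Final mix: 10 nM GPX1, 100 nM glutathione reductase, 1 mM GSH, 0.5 mM NADPH, 0.5 mM cumene hydroperoxide, 0.01% BSA; 30 min compound–enzyme preincubation.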
Also: nearly all actives have a fitted effect of over 65% in size.

Chain of Glutathione peroxidase 1 (Homo sapiens) (P07203 whole entry, looked up): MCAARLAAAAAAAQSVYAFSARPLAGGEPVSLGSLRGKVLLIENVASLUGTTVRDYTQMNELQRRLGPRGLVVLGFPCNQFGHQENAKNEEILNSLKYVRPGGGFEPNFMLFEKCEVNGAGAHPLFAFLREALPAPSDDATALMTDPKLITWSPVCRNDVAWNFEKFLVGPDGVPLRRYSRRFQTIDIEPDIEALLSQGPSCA

| Compound | Potency |
| --- | --- |
| CN1C(CCl)Nc2cc(Cl)c(S(N)(=O)=O)cc2S1(=O)=O (centres undefined) | inactive |
| Cc1ccc(Nc2c(F)cccc2Cl)c(CC(=O)O)c1 | inactive |
| COc1ccc(CN2CCN(C(c3ccc(F)cc3)c3ccc(F)cc3)CC2)c(OC)c1OC | inactive |
| Cc1nc2n(c(=O)c1CCN1CCC(c3noc4cc(F)ccc34)CC1)CCC[C@H]2O | inactive |
| CN1CCN(C(c2ccccc2)c2ccccc2)CC1 | inactive |

Biological target: Phospholipid hydroperoxide glutathione peroxidase GPX4 (Homo sapiens) (UniProt P36969)
Experiment: Primary qHTS Assay for Inhibitors of Recombinant Selenoprotein Glutathione Peroxidase 4 (GPX4) (AID 1845192)
Conditions: recombinant GPX4, GR-coupled NADPH fluorescence, 15 min; series mostly up to 50 µM; activity change, negative = inhibition: at the top concentration
Summary of the method: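 NADPH consumption followed by fluorescence at 340/450 nm, t=0 and after 15 min at room temperature. Reaction started with cumene hydroperoxide (0.5 mM final) after 30 min compound–GPX4 preincubation; final 200 nM GPX4, 100 nM GR, 1 mM GSH, 0.5 mM NADPH.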

Chain of Phospholipid hydroperoxide glutathione peroxidase GPX4 (Homo sapiens) (P36969 whole entry, looked up): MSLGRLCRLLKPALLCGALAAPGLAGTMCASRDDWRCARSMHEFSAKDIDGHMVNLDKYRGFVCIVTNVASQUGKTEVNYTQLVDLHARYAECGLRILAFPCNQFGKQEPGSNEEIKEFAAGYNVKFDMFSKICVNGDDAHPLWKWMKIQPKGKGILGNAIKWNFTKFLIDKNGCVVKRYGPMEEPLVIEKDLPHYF

| Compound | activity change, negative = inhibition | Potency | outcome |
| --- | --- | --- | --- |
| CC(=O)O[C@]1(C(C)=O)CC[C@H]2[C@@H]3C[C@H](C)C4=CC(=O)CC[C@]4(C)[C@H]3CC[C@@]21C | -2.17% |  |  |
| CN1C(CCl)Nc2cc(Cl)c(S(N)(=O)=O)cc2S1(=O)=O (centres undefined) |  | inactive |  |
| CC(C)NC[C@@H](O)COc1cccc2ccccc12 |  |  | inactive |
| COc1ccc(OC)c(C(O)CNC(=O)CN)c1 (centres undefined) | -12.5% |  |  |
| C[C@]12CC[C@@H]3c4ccc(O)cc4CC[C@H]3[C@@H]1C[C@@H](O)[C@@H]2O |  | inactive |  |
| CN(C/C=C/c1ccccc1)Cc1cccc2ccccc12 | -39.7% |  |  |
| CCOC(=O)c1cccc(N)c1 |  |  | inactive |
| COc1ccc(C2C(=O)c3ccccc3C2=O)cc1 | -9.4% |  |  |
| CC(=O)OCC(=O)NCCCOc1cccc(CN2CCCCC2)c1 | -16.2% |  |  |
| Cc1ccc(Nc2c(F)cccc2Cl)c(CC(=O)O)c1 |  | inactive |  |
| CC1(C)O[C@@H]2C[C@H]3[C@@H]4C[C@H](F)C5=CC(=O)C=C[C@]5(C)[C@H]4[C@@H](O)C[C@]3(C)[C@]2(C(=O)CO)O1 |  | inactive |  |
| Cc1cc2c(cc1CC(=O)c1sccc1S(=O)(=O)Nc1onc(C)c1Cl)OCO2 |  | inactive |  |
| CCCSS/C(CCO)=C(\C)N(C=O)Cc1cnc(C)nc1N | 0.815% |  |  |
| CN(C)CCCOc1nn(Cc2ccccc2)c2ccccc12 |  | inactive |  |
| N[C@H](CO)C(=O)O |  | inactive |  |
| Nc1ccn([C@@H]2O[C@H](CO)[C@@H](O)C2(F)F)c(=O)n1 |  | inactive |  |
| CCN1CCN(c2cc3c(cc2F)c(=O)c(C(=O)O)cn3C2CC2)CC1 | 1.52% |  |  |
| CCCCS(=O)(=O)N[C@@H](Cc1ccc(OCCCCC2CCNCC2)cc1)C(=O)O |  | inactive |  |
| CC(C)=CCC1C(=O)N(c2ccccc2)N(c2ccccc2)C1=O |  |  | inactive |
| COC(=O)C1=C(C)NC(C)=C(C(=O)O[C@@H]2CCCN(Cc3ccccc3)C2)[C@@H]1c1cccc([N+](=O)[O-])c1 | 1.78% |  |  |

| Compound | activity change, negative = inhibition | Potency | outcome |
| --- | --- | --- | --- |
| COc1ccc(CN2CCN(C(c3ccc(F)cc3)c3ccc(F)cc3)CC2)c(OC)c1OC |  | inactive |  |
| CC[N+](CC)(CCNC(=O)C(=O)NCC[N+](CC)(CC)Cc1ccccc1Cl)Cc1ccccc1Cl |  |  | inactive |
| CCn1cc(C(=O)O)c(=O)c2cnc(N3CCCC3)nc21 | -6.64% [at 9.73 µM] |  |  |
| COCc1c(C(C)C)nc(C(C)C)c(/C=C/[C@@H](O)C[C@@H](O)CC(=O)O)c1-c1ccc(F)cc1 | -11% |  |  |
| CC(=O)N(O)CCCCCNC(=O)CCC(=O)N(O)CCCCCNC(=O)CCC(=O)N(O)CCCCCN |  | inactive |  |
| CC1=C(C(=O)OC(C)C)C(c2cccc([N+](=O)[O-])c2)C(C(=O)OC2CN(C(c3ccccc3)c3ccccc3)C2)=C(N)N1 (centres undefined) |  |  | inactive |
| C[C@]12CCC(=O)C=C1CC[C@H]1[C@@H]3CC[C@](O)(C(=O)CO)[C@@]3(C)C[C@H](O)[C@@]12F | -19.5% |  |  |
| Cc1nc2n(c(=O)c1CCN1CCC(c3noc4cc(F)ccc34)CC1)CCC[C@H]2O |  | inactive |  |
| CC(=O)Oc1ccc2c(c1)CC[C@@H]1[C@@H]2CC[C@]2(C)[C@@H](O)CC[C@@H]12 |  |  | inactive |
| CCN(CCCc1ccccc1)CCCc1ccccc1 | 2.41% |  |  |
| CN1CCC[C@@H]1c1cccnc1 |  |  | inactive |
| CCCN1CCCC[C@H]1C(=O)Nc1c(C)cccc1C | -12.5% |  |  |
| CCCCC(=O)O[C@]1(C(=O)CO)CC[C@H]2[C@@H]3CCC4=CC(=O)CC[C@]4(C)[C@H]3[C@@H](O)C[C@@]21C |  |  | inactive |
| CC(=O)OCC(=O)[C@@]1(O)CC[C@H]2[C@@H]3CCC4=CC(=O)C=C[C@]4(C)[C@H]3[C@@H](O)C[C@@]21C |  | inactive |  |
| Cc1ccnc(NS(=O)(=O)c2ccc(N)cc2)n1 |  |  | inactive |
| CN1CCCC(CC2c3ccccc3Sc3ccccc32)C1 (centres undefined) |  |  | inactive |
| Cc1ncc(CSSCc2cnc(C)c(O)c2CO)c(CO)c1O | -18.2% |  |  |
| C[C@]12C=CC(=O)C=C1CC[C@@H]1[C@@H]2[C@@H](O)C[C@@]2(C)[C@H]1CC[C@]2(O)C(=O)CO |  | inactive |  |
| CN1CCN(C(c2ccccc2)c2ccccc2)CC1 |  | inactive |  |
